Measured values: PubChem BioAssay AID1159580 (chemical genetic matrix, 2015)
Hit rate of the full screen: of about 5,500 compounds, about 2,000 (36%) were called active. About 18% were inconclusive and are not listed. No stated cut-off is given here; in the data, active means normalized growth mostly below about 0.91 (no sharp cut-off); inconclusive means no clear call, values can overlap the other calls; inactive means mostly above about 0.92. The list shows a part of the results.

Test: chemical genetic growth profiling, strain panel (AID 1159580);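 further: tested at 20 µM; growth read once vehicle control cultures reached saturation at 30 °C; 1 = growth at the plate median or of vehicle wells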
Details: growth OD
[1] = S. cerevisiae deletion strains, locus YAL013W, strain DEP1, stronger effect = lower value
[2] = S. cerevisiae deletion strains, locus YJR075W, strain HOC1, stronger effect = lower value
[3] = S. cerevisiae deletion strains, locus YNL153C, strain GIM3, stronger effect = lower value

Measured: normalized growth

CCCCOC(=O)NS(=O)(=O)c1sc(CC(C)C)cc1-c1ccc(Cn2c(CC)nc3c(C)cc(C)nc32)cc1
inactive: [1] 1 | S. cerevisiae deletion strains, locus YAL040C, strain CLN3, stronger effect = lower value 1.01 | S. cerevisiae deletion strains, locus YCL061C, strain MRC1 (second series), stronger effect = lower value 0.999 | S. cerevisiae deletion strains, locus YDR150W, strain NUM1, stronger effect = lower value 1.01 | S. cerevisiae deletion strains, locus YDR363W, strain ESC2, stronger effect = lower value 0.988 | S. cerevisiae deletion strains, locus YER002W, strain NOP16, stronger effect = lower value 0.997 | [2] 0.999 | S. cerevisiae deletion strains, locus YNL128W, strain TEP1, stronger effect = lower value 1 | [3] 0.923 | S. cerevisiae deletion strains, locus YNL175C, strain NOP13, stronger effect = lower value 1 | S. cerevisiae deletion strains, locus YNL197C, strain WHI3, stronger effect = lower value 1 | S. cerevisiae deletion strains, locus YNL224C, strain SQS1, stronger effect = lower value 0.98 | S. cerevisiae deletion strains, locus YOR083W, strain WHI5 (second series), stronger effect = lower value 0.919

Cc1nn(-c2ccccc2)nc1C(=O)NNC(=S)Nc1ccc(Cl)cc1
inactive: [1] 0.957 | S. cerevisiae deletion strains, locus YBR229C, strain ROT2, stronger effect = lower value 0.983 | S. cerevisiae deletion strains, locus YCL061C, strain MRC1, stronger effect = lower value 1.04 | S. cerevisiae deletion strains, locus YGR078C, strain PAC10, stronger effect = lower value 0.991 | S. cerevisiae deletion strains, locus YHR030C, strain SLT2, stronger effect = lower value 0.889 | S. cerevisiae deletion strains, locus YHR087W, strain rtc3, stronger effect = lower value 0.988 | S. cerevisiae deletion strains, locus YJL187C, strain SWE1, stronger effect = lower value 0.954 | S. cerevisiae deletion strains, locus YJR043C, strain POL32, stronger effect = lower value 0.985 | S. cerevisiae deletion strains, locus YLR058C, strain SHM2 (second series), stronger effect = lower value 1.01 | S. cerevisiae deletion strains, locus YLR085C, strain ARP6, stronger effect = lower value 0.82 | S. cerevisiae deletion strains, locus YLR262C, strain YPT6, stronger effect = lower value 0.858 | S. cerevisiae deletion strains, locus YML094W, strain GIM5, stronger effect = lower value 0.904 | S. cerevisiae deletion strains, locus YMR263W, strain SAP30, stronger effect = lower value 1.01 | [3] 1.04 | S. cerevisiae deletion strains, locus YNL322C, strain KRE1, stronger effect = lower value 1.02 | S. cerevisiae deletion strains, locus YPL241C, strain CIN2, stronger effect = lower value 0.929 | S. cerevisiae deletion strains, locus YPR135W, strain CTF4, stronger effect = lower value 0.969
active: S. cerevisiae deletion strains, locus YEL061C, strain CIN8, stronger effect = lower value 0.866 | [2] 1.33 [resistant] | S. cerevisiae deletion strains, locus YLR039C, strain RIC1, stronger effect = lower value 0.785 | S. cerevisiae deletion strains, locus YNL298W, strain CLA4 (second series), stronger effect = lower value 0.835 | S. cerevisiae deletion strains, locus YNR030W, strain Alg12, stronger effect = lower value 0.854 | S. cerevisiae deletion strains, locus YPL055C, strain LGE1, stronger effect = lower value 0.814 | S. cerevisiae strains, strain wild type, stronger effect = lower value 0.887
